Compound activity from PubChem BioAssay.
In the library only some 10% were active in any assay of this set; here they are far more common.
HCT116 bCat-KO: beta-catenin-lacking colon tumor cell growth suppression | HCT116 beta-catenin knockout viability, CellTiter-Glo, 60 h; hits give low values | viability, % at 10 µM | 1.5% of 140,000 active | AID 818;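 active = viability at or under a set limit, the compound median less 4 SD, cut at about 6% in these data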;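 note: 0% = Hyamine 1622 control at 20 µM and 100% = untreated cell control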
p97 ATPase inh: human p97 ATPase inhibition | P55072 | recombinant p97 ATPase, Kinase-Glo ATP luminescence, 3 h | inhibition, % at 8 µM | 0.42% of 220,000 active; in the data active = inhibition above about 15%;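 note: 0% = DMSO vehicle and 100% = wells lacking enzyme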
Target sequence (P55072 whole entry, looked up): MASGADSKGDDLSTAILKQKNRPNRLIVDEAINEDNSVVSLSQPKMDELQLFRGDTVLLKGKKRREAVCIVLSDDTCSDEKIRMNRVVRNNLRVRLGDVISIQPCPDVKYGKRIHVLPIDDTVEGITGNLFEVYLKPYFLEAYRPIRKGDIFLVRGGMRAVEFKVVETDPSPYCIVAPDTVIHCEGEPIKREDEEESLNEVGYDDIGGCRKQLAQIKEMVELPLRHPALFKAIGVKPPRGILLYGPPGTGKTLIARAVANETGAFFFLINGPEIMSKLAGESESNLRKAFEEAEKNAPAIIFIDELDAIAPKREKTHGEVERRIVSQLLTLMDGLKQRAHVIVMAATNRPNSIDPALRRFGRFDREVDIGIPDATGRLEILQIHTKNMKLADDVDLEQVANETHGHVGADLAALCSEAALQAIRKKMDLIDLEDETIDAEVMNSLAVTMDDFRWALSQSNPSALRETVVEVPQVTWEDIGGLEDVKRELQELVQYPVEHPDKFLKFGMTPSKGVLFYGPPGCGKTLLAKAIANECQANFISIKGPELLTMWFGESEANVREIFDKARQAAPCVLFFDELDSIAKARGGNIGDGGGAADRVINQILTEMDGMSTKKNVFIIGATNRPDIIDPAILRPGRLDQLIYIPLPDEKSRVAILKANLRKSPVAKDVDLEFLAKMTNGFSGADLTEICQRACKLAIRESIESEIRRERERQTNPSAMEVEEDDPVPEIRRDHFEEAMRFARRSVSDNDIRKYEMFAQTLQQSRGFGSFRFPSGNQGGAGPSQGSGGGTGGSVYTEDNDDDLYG
ROMK mod: modulators of human ROMK potassium channel. AID 1918. 2% of 130,000 active. Tet-inducible ROMK, thallium flux fluorescence; actives lie on both sides. P48048. B-score at 10 µM;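 active = signal ratio slope over the read window, or its plate-corrected B-score, at least 3 SD from the plate mean, either direction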;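 note: B-score of the F/F0 ratio slope over 7 to 12 s after thallium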
INS promoter inh: TRM-6 insulin promoter activity inhibition; TRM-6 cells (human fetal islet line), insulin promoter-eGFP reporter, imaging; reporter expression induced with tamoxifen; inhibition, % at 2 µM; 0.9% of 130,000 active;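 active = inhibition above the mean plus 3 SD, with well images judged a real hit on visual review, cut at about 60% in these data, passing the limit was not always enough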
HCT116 PTEN-null: growth suppressors of cells with PTEN tumor suppressor deletion. HCT116 PTEN-null viability, CellTiter-Glo, 60 h; hits give low values. viability, % at 10 µM. 1.2% of 140,000 active;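 active = viability at or below a set limit, 4 SD under the median of all tested compounds, cut at about 3.7% in these data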;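 note: PTEN knockout HCT116 line with beta catenin targeted HCT116 as companion control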
L major viab: reduces viability of Leishmania major promastigotes; resazurin fluorescence viability; inhibition, % at 10 µM; 9% of 200,000 active; AID 1063; in the data active = inhibition above about 50%;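 note: promastigotes grown with compound for 44 hours at 28 °C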
Numbers without * were called inactive.

CCO[C@H]1OC(C(=O)O)=C[C@@H](C)[C@@H]1CCCO was read as p97 ATPase inh 7.0 and L major viab -6.5.
`CCN(CC)c1nc2ccccc2c(N)c1-c1ccccc1` gave HCT116 bCat-KO 7.1, p97 ATPase inh 6.1, INS promoter inh -48.7, HCT116 PTEN-null 13.7 and L major viab 100.3*.
`CC(C)COc1ccc(C(=O)OCCN2CCOCC2)cc1` gave HCT116 bCat-KO 95.8, p97 ATPase inh -9.5, ROMK mod -0.142, INS promoter inh -300.0, HCT116 PTEN-null 97.5 and L major viab -0.5.
`CC(C)(C)C(=O)Nc1ccccc1C(=O)Nc1ccccn1` gave HCT116 bCat-KO 97.3, p97 ATPase inh -0.7, ROMK mod -0.0504, INS promoter inh -137.5, HCT116 PTEN-null 99.1 and L major viab 1.2.
CCC1Oc2ccccc2N(CC(=O)NCc2cccs2)C1=O (stereo unspecified) was read as p97 ATPase inh 1.9, ROMK mod -0.0712 and L major viab 0.2.
`CCCC(C(=O)NCC1CCCO1)N(Cc1ccco1)C(=O)CNS(=O)(=O)c1ccccc1` (stereo unspecified) gave HCT116 bCat-KO 84.1, p97 ATPase inh 6.2, INS promoter inh -45.5, HCT116 PTEN-null 103.7 and L major viab 23.8.
For CCCCCC(O)(CCN1CCCCC1)c1ccc(OCC)cc1 (stereo unspecified) the results were p97 ATPase inh 3.8, ROMK mod -1.12, INS promoter inh -18.8 and L major viab 26.8.
Screening Cn1c2ccccc2c2nnc(NN)nc21 returned p97 ATPase inh 3.0 and ROMK mod -0.0456.
`O=C(CC1C=Cc2ccccc2N1C(=O)c1ccccc1)c1ccccc1` (stereo unspecified) gave p97 ATPase inh 1.1.
`CC(C)COC(=O)C(C#N)c1nc2ccccc2nc1N1CCN(Cc2ccc3c(c2)OCO3)CC1` (stereo unspecified) gave HCT116 bCat-KO 77.5, p97 ATPase inh 4.8, ROMK mod 1.46, INS promoter inh 33.3, HCT116 PTEN-null 69.2 and L major viab 47.4.
CCOc1ccc(S(=O)(=O)NNC(=S)Nc2ccc(Br)cc2)cc1 was read as HCT116 bCat-KO 89.4, p97 ATPase inh 1.8, ROMK mod 0.932, INS promoter inh -13.5, HCT116 PTEN-null 98.6 and L major viab 62.4*.
Screening O=C(CCCSc1nc2ccccc2[nH]1)N1CCN(c2ccc([N+](=O)[O-])cc2)CC1 returned HCT116 bCat-KO 53.1, p97 ATPase inh 5.0, ROMK mod -5.38*, INS promoter inh -5.5, HCT116 PTEN-null 38.5 and L major viab 6.9.
Screening Cc1ccc(NS(=O)(=O)c2ccc(NC(=O)c3cccc(NC(=O)C(C)C)c3)cc2)cc1 returned HCT116 bCat-KO 51.4, p97 ATPase inh 5.1, INS promoter inh 19.4, HCT116 PTEN-null 55.4 and L major viab 55.6*.
Screening CN1CCN(CC(=O)Nc2c(C#N)cnn2-c2ccccc2)CC1 returned p97 ATPase inh 0.2 and ROMK mod 0.99.
COc1ccccc1NS(=O)(=O)c1cccc(-n2c(O)c(C=Nc3ccccc3C(=O)O)c3ccccc3c2=O)c1 was read as p97 ATPase inh -7.1.
`Cc1nn(C)c(C)c1NC(=O)CCl` gave p97 ATPase inh 1.9, ROMK mod 0.306 and L major viab -0.4.
Screening Cc1cc(C)c(C(=O)Nc2ccc(Br)c(C(F)(F)F)c2)c(C)c1 returned HCT116 bCat-KO 56.8, p97 ATPase inh 6.2, ROMK mod -0.00772, INS promoter inh 35.1, HCT116 PTEN-null 32.0 and L major viab 98.2*.
For COc1ccccc1/C=C1\SC(=O)N(CCC(=O)NNC(=O)c2ccccc2Cl)C1=O the results were HCT116 bCat-KO 93.9, p97 ATPase inh 1.9, INS promoter inh 45.8, HCT116 PTEN-null 101.5 and L major viab -2.9.
For C=CCCC(=O)Nc1nc(C)c(-c2csc(Nc3cccc(OC)c3)n2)s1 the results were HCT116 bCat-KO 79.6, p97 ATPase inh 6.6, INS promoter inh -35.6, HCT116 PTEN-null 68.6 and L major viab 31.1.
Screening OCC1(Cc2ccccc2)CCN(Cc2ccc(C(F)(F)F)cc2)CC1 returned p97 ATPase inh -0.2, ROMK mod -1.89 and L major viab 80.8*.
`O=c1c(Br)c(Br)cnn1-c1ccccc1` gave p97 ATPase inh 5.6, ROMK mod -0.428 and L major viab 100.5*.
Cc1cc(-c2ccccc2)nc2cc(C(=O)NCc3ccco3)nn12 was read as p97 ATPase inh 1.0, ROMK mod 0.948 and L major viab 4.6.
`Cc1nn2c(-c3cccc(NC(=O)c4ccco4)c3)nnc2c2ccccc12` gave HCT116 bCat-KO 75.3, p97 ATPase inh 4.2, ROMK mod -1.42, INS promoter inh -262.8, HCT116 PTEN-null 86.3 and L major viab 100.6*.
Screening CC(=O)NC(=S)Nc1ccc(NC(=O)COc2ccc(C(C)C)cc2)cc1 returned HCT116 bCat-KO 100.5, p97 ATPase inh 2.5, ROMK mod -0.908, INS promoter inh 75.0*, HCT116 PTEN-null 99.6 and L major viab -7.7.
For O=C(COC(=O)c1ccc(Cl)c(S(=O)(=O)N2CCCCC2)c1)NCC1CCCO1 (stereo unspecified) the results were p97 ATPase inh 1.4, ROMK mod 0.0299 and L major viab -2.2.
Screening COCc1cc(C)nc(N/N=C/c2ccc(Cl)c(Cl)c2)c1C#N returned HCT116 bCat-KO 101.3, p97 ATPase inh -4.7, ROMK mod 0.286, INS promoter inh -10.8, HCT116 PTEN-null 109.3 and L major viab 85.3*.
`COc1ccc(C)cc1NC(=O)c1ccc([N+](=O)[O-])cc1[N+](=O)[O-]` gave p97 ATPase inh 4.6, ROMK mod 0.548 and L major viab 52.5*.
Screening COc1ccc(C(C(=O)NC(C)(C)C)N(Cc2cccs2)C(=O)CCC(=O)Nc2cc(C)on2)cc1 (stereo unspecified) returned HCT116 bCat-KO 76.4, p97 ATPase inh -3.1, INS promoter inh -25.0, HCT116 PTEN-null 74.3 and L major viab 97.0*.
`CCn1c(SCC(=O)NC2CCCc3ccccc32)nnc1-c1cccs1` (stereo unspecified) gave HCT116 bCat-KO 97.9, p97 ATPase inh 0.3, INS promoter inh 27.9, HCT116 PTEN-null 87.1 and L major viab 56.5*.
For COc1ccc(S(=O)(=O)Nc2ccccc2C(=O)OC2CCCN(C)C2)cc1OC (stereo unspecified) the results were HCT116 bCat-KO 84.0, p97 ATPase inh 1.3, HCT116 PTEN-null 89.1 and L major viab 100.0*.
`COc1cc(C(C)=O)ccc1Oc1ncnc2c1cnn2-c1cccc(Cl)c1` gave HCT116 bCat-KO 62.9, p97 ATPase inh -3.1, INS promoter inh 39.3, HCT116 PTEN-null 70.3 and L major viab 52.0*.
